PrPC TRFRET: cell surface PrPC inhibition, primary TR-FRET screen. P04156. inhibition, % at 13.8 µM. AID 720596. hit rate 0.43% among 370,000. TR-FRET read-out; in the data active = inhibition above about 24%; also: 0% = median of the test wells and 100% = reference compound wells
GDH-TPI counter-1: inhibits GDH-TPI coupling enzymes, artifact for Mtb FBA screen; GDH-TPI coupled enzyme counterscreen, NADH absorbance; inhibition, % at 4.8 µM; hit rate 1.2% among 360,000; AID 588335; in the data active = inhibition above about 30%;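 also: 0% = DMSO wells and 100% = wells lacking the enzyme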
RecA splice inh: blocks M. tuberculosis RecA intein splicing; cell-free RecA intein splicing, fluorescence; inhibition, % (no concentration beside the values); hit rate 0.75% among 290,000; AID 2221; in the data active = inhibition above about 30%;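 also: 0% = vehicle wells and 100% = reference inhibitor control wells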
Target sequence (P9WHJ3 whole entry, looked up, canonical isoform): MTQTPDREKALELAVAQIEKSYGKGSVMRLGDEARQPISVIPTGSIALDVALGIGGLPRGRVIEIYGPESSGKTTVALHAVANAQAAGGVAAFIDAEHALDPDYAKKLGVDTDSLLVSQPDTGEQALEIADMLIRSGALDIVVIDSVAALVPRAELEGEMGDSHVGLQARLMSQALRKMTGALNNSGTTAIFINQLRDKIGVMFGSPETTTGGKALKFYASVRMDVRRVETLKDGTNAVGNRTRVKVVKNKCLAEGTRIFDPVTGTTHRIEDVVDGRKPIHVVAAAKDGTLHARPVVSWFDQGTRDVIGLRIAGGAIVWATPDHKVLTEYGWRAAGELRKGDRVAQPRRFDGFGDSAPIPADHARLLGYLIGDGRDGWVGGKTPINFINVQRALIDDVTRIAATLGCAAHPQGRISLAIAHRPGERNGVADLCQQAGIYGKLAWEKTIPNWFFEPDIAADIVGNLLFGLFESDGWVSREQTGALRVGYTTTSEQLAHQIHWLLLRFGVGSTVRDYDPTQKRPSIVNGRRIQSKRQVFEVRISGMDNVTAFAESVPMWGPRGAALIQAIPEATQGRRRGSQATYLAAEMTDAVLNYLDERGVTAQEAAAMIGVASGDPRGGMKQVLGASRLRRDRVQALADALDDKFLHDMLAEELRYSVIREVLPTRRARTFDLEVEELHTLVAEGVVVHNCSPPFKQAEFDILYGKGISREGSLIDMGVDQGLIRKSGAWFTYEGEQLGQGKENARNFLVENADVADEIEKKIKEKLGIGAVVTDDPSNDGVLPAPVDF
FBA Mtb inh: inhibits M. tuberculosis FBA enzyme; inhibition, % at 1 µM; hit rate 2.3% among 360,000; purified M. tuberculosis FBA, fluorescence read-out;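 also: 0% = vehicle and 100% = reference inhibitor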
BJeLR viability: BJeLR cell viability loss. BJeLR (HRASV12) viability, CellTiter-Glo ATP luminescence, 48 h. inhibition, % (test concentration not listed). hit rate 0.17% among 300,000. AID 1554; in the data active = inhibition above about 50%
Mtb FBA confirm: Mtb FBA inhibition, confirmed; shares compounds with FBA Mtb inh; purified M. tuberculosis FBA, fluorescence read-out; inhibition, % at 1 µM; hit rate 78% among 5,600; AID 651616;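 also: 0% = vehicle wells and 100% = reference inhibitor wells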
GDH-TPI counter-2: inhibits GDH-TPI coupling enzymes, flagging Mtb FBA hits; AID 652141; shares compounds with FBA Mtb inh; GDH-TPI coupled enzyme counterscreen, fluorescence; inhibition, % at 1 µM; hit rate 81% among 5,600; in the data active = inhibition above about 10%
GDH-TPI dose: counter-screen for M. tuberculosis FBA inhibitors: GDH-TPI dose response; shares compounds with FBA Mtb inh; GDH-TPI coupled enzyme assay, fluorescence, artifact counterscreen; IC50, µM; hit rate 79% among 170; AID 652145; call rule not given here
The depositor's hits bear a star; . = not tested or not shown; + = active, no number. Rows were chosen to be rich in hits. Some 4.2% of all compounds tested hit in one or more screens of this group. Rule as the data show it, unless noted: active = inhibition above about 27%; inactive = the rest.

SMILES	PrPC TRFRET	GDH-TPI counter-1	RecA splice inh	FBA Mtb inh	BJeLR viability	Mtb FBA confirm	GDH-TPI counter-2	others
COc1cc2cc(CN(Cc3nnnn3Cc3ccco3)C3CCCCC3)c(=O)[nH]c2cc1OC	-4	9	-25	40*	-1	63*	53*
O=C(c1ccc(Br)cn1)N1CCC(Oc2cccnc2)CC1	7	.	.	.	.	.	.
COc1ccc2oc(C(=O)NC(C)c3ccccn3)c(C)c2c1 (stereo unspecified)	9	3	.	33*	.	94*	83*
COc1c(C)cc(C(O)c2ncc(-c3cccc4ccccc34)[nH]2)cc1C (stereo unspecified)	0	1	.	35*	.	+	+
COc1cc(-c2nc(-c3ccccc3)c(-c3cccs3)[nH]2)cc(OC)c1OC	23	18	-1	46*	7	1	-5
Nc1ccc2nc3n(c(=O)c2c1)CCC3	-7	9	-3	110*	-6	4	1
CCOC(=O)C1=CN(Cc2ccc(OC)cc2)C=C(C(=O)OCC)C1c1cccs1	8	5	-14	32*	12	151*	136*
COc1ccc(-c2cc(C(=O)NCC3CCCO3)c3cc(C)ccc3n2)cc1 (stereo unspecified)	-4	12	9	76*	-4	107*	72*
CN1OC[C@@H]2CN3C(=NCCc4ccccc4)Sc4ccccc4[C@@H]3C[C@@H]21	-8	.	.	.	.	.	.
CC(C)Cn1cc(-c2cccc3nccn23)cn1	-7	4	.	105*	.	0	-2
COC(=O)N1Cc2ccnnc2CC1c1ccccc1-c1ccc(F)cc1 (stereo unspecified)	-3	.	.	.	.	.	.
CCN(CC)S(=O)(=O)c1ccc(-c2cn3ccccc3n2)cc1	9	5	.	86*	.	158*	113*
Cc1ccc2nc(-c3ccc(-c4cccc(Cl)c4)cc3)c(NCc3ccccc3)n2c1	4	36*	-8	29*	-7	12	9	GDH-TPI dose=1.5*
CCNC(=S)NNC(=O)CSc1nnc(-c2ccccc2)n1-c1ccc(Cl)cc1	-4	.	.	.	.	.	.
Cc1cc(C)nc(SCc2nc3ncccn3c2Br)n1	-6	10	6	66*	0	31*	10	GDH-TPI dose=2.7*
CN(CCO)c1cccc2c1S(=O)(=O)N(Cc1cn(Cc3ccc(Cl)cc3)nn1)Cc1ccccc1O2	-7	.	.	.	.	.	.
O=C(C[n+]1cc(-c2ccc(Cl)cc2)n2c1CCCCC2)c1ccccc1	2	-1	0	1	9	.	.
CCCOc1ccc(C2C3=C(CCCC3=O)N(CC(=O)O)C3=C2C(=O)CCC3)cc1OCC	-1	16	2	2	4	.	.
COc1ccc(Cn2nnnc2C(CC(C)C)N2CCN(c3ccccc3)CC2)cc1 (stereo unspecified)	-3	4	2	55*	-15	23	9	GDH-TPI dose=>10
O=C(Nc1cccc(C(=O)O)c1)/C(=C/c1cccc([N+](=O)[O-])c1)NC(=O)c1cccc(Br)c1	-8	-4	1	6	-4	.	.
NS(=O)(=O)c1ccc(CNC(=O)c2cc(-c3cccs3)nc3ccccc23)cc1	-8	12	2	80*	-19	1	2
COC(=O)[C@]12C[C@H](CC(=O)N3CCCCC3)C(=O)N(Cc3cccc4ccccc34)C1=C[C@H](C(C)C)O[C@@H]2C1CC1	11	.	.	.	.	.	.
CC(=O)NC(c1ccc(C)cc1)c1cc(Cl)c2cccnc2c1O (stereo unspecified)	9	-8	-1	-7	12	.	.
O=C(Cn1nnc(N2CCOCC2)n1)NN=Cc1ccccc1Cl	-2	.	.	.	.	.	.
COC(=O)[C@H]1C[C@@]2(C)c3ccccc3N(S(=O)(=O)c3ccccc3)[C@H]2N1	4	.	.	.	.	.	.
N#CCC(=O)N/N=C/c1ccc(N2N=C(c3ccccc3)CC2c2ccccc2)cc1 (stereo unspecified)	-3	4	-52	85*	0	12	5	GDH-TPI dose=0.28*
CC(C)(CCl)C(=O)Nc1ccc(OC(F)(F)F)cc1	4	0	1	2	4	.	.
COc1ccc2nc(C)cc(Nc3ccc(C(=O)O)cc3)c2c1	.	3	1	0	-4	.	.

From PubChem BioAssay
